For 14 compounds, Potency results are on record in PubChem BioAssay (NCATS).

Results filed as inconclusive are left out. Active and inactive are the calls of the source. The call rests on the fitted dose curve; in most records, active means well fitted inhibition curve with a large enough effect; inconclusive means small, poorly fitted or top-dose-only effect; inactive means flat fitted curve, though single readings scatter.

Common to all, as to assay: qHTS profiling for inhibitors of Plasmodium falciparum proliferation (AID 504749); further: nearly all actives have a fitted effect of over 60% in size
Common to all, as to details: P. falciparum in erythrocytes, SYBR Green DNA, 72 h; series mostly up to 28.7 µM
Background: qHTS replaces the single test concentration by a dilution series.

One experiment concerns CP250. The method, boiled down: (§1)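 Readout was DNA-dye fluorescence from lysed cultures, ex 485/em 535 nm. Parasitized red cells had grown 72 h with compound; data scaled between 0.29 uM artemisinin and DMSO wells and corrected using vehicle-only plates.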
In the next experiment the test system is CP252. The method, boiled down: as §1
The next experiment concerns CP256. The gist of the method: as §1
The next experiment has as its system CP260. The gist of the method:
as §1

Another experiment deals with CP262. The method, boiled down:
as §1

Another experiment relates to CP265. The method, boiled down:
as §1

The test system of another experiment is CP268. The gist of the method: as §1
For a further experiment, the system named is CP269. The method, boiled down: as §1
In another experiment the test system is CP286. The method, boiled down:
as §1

The test system of a further experiment is CP291. The gist of the method:
as §1

Another experiment relates to CP297. The method, boiled down: as §1
Another experiment deals with CP305. The gist of the method:
as §1

Another experiment deals with CP315. The method, boiled down:
as §1

A further experiment deals with CP325. The method, boiled down:
as §1

Another experiment relates to CP329. The method, boiled down: as §1
A further experiment concerns CP335. The method, boiled down: as §1
In a further experiment the test system is DFO2036. The gist of the method:
as §1

In a further experiment the test system is DIV14. The method, boiled down: as §1
The subject of another experiment is DIV17. The gist of the method: as §1
The next experiment concerns CP266. The method, boiled down: as §1
Potency means the concentration at half of the fitted maximal effect.

On to `O=P(O)(O)C(Cl)(Cl)P(=O)(O)O`, for which the Potency result with CP250, with CP252, with CP256, in the experiment with CP260, in the experiment with CP262 and in the experiment with CP265 was “inactive” in each case. Besides, the Potency entry in the experiment with CP268, in the experiment with CP269, in the experiment on CP286, in the experiment on CP291, in the experiment on CP297 and with CP305 was “inactive” each time. Moreover, the Potency entry in the experiment with CP315, in the experiment on CP325, in the experiment with CP329, in the experiment with CP335, in the experiment with DFO2036 and with DIV14 was “inactive” throughout. Besides, in the experiment on DIV17, the Potency result is “inactive”.

For `NCC(O)c1cccc(O)c1` (stereo not given), the Potency result in the experiment with CP250, in the experiment with CP252, in the experiment on CP256, in the experiment on CP260, in the experiment with CP262 and in the experiment on CP265 was “inactive” throughout. Also, the Potency entry in the experiment on CP268, in the experiment on CP269, in the experiment on CP286, with CP291, in the experiment on CP297 and with CP305 was “inactive” in each case. Moreover, the Potency entry in the experiment with CP315, in the experiment with CP325, with CP329, in the experiment on CP335, in the experiment on DFO2036 and with DIV14 was “inactive” in each case. Further, the Potency result in the experiment on DIV17 was “inactive”.

For the compound `CCNC(C)Cc1cccc(C(F)(F)F)c1` (stereo not given), the Potency entry with CP250, in the experiment on CP252, in the experiment on CP256, in the experiment with CP260, in the experiment on CP262 and in the experiment with CP265 was “inactive” each time. For the same compound, the Potency result in the experiment with CP266, with CP268, in the experiment on CP269, in the experiment on CP286, with CP291 and in the experiment with CP297 was “inactive” each time. Besides, the Potency result in the experiment on CP305, in the experiment on CP315, in the experiment on CP325, in the experiment with CP329, with DFO2036 and with DIV14 was “inactive” in each case. For the same compound, the Potency entry in the experiment on DIV17 was “inactive”.

Turning to `CN1C2CCC1CC(OC(c1ccccc1)c1ccc(Cl)cc1)C2` (stereo not given), the Potency in the experiment on CP250 is 10 µM (active); in the experiment with CP252 it was 7.94 µM (active); with CP256, 7.08 µM (active); in the experiment on CP260 it was 7.94 µM (active); with CP262, 5.36 µM (active); in the experiment with CP265, 8.91 µM (active). Besides, the Potency is 13.5 µM (active) in the experiment with CP266; 9.53 µM (active) in the experiment with CP268; 9.53 µM (active) with CP269; 5.01 µM (active) with CP286; 12 µM (active) in the experiment on CP291; 8.49 µM (active) in the experiment with CP297. Besides, the Potency was 12 µM (active) with CP305; 9.53 µM (active) with CP325; 13.5 µM (active) in the experiment with CP329; 6.01 µM (active) with CP335; 11.2 µM (active) with DFO2036; 7.57 µM (active) in the experiment with DIV14. Also, in the experiment with DIV17, the Potency was 7.57 µM (active).

As for `CC1CCC(C(C)C)C(OC(=O)c2ccccc2N)C1` (stereo not given), the Potency entry in the experiment with CP250, in the experiment on CP252, with CP256, in the experiment on CP260, with CP262 and in the experiment on CP265 was “inactive” throughout. Moreover, the Potency entry in the experiment with CP266, with CP268, with CP269, in the experiment on CP286, in the experiment with CP291 and in the experiment with CP297 was “inactive” each time. Besides, the Potency result with CP305, in the experiment with CP315, in the experiment with CP325, in the experiment with CP329, in the experiment on CP335 and with DFO2036 was “inactive” in each case. The Potency result in the experiment with DIV17 is “inactive”.

As to `COCC(C)N(C(=O)CCl)c1c(C)csc1C` (stereo not given), the Potency result with CP250, with CP252, in the experiment with CP256, with CP260, with CP262 and in the experiment on CP265 was “inactive” each time. Further, the Potency entry in the experiment with CP266, with CP268, in the experiment with CP269, in the experiment with CP286, with CP291 and with CP305 was “inactive” in each case. The Potency result in the experiment on CP315, with CP325, in the experiment on CP329, with CP335, with DFO2036 and in the experiment on DIV14 was “inactive” throughout. Besides, in the experiment with DIV17, the Potency entry is “inactive”.

In the case of `Clc1ccc(Cl)cc1`, the Potency entry in the experiment with CP250, with CP252, in the experiment with CP256, with CP260, in the experiment on CP262 and with CP265 was “inactive” throughout. For the same compound, the Potency entry in the experiment on CP266, with CP268, with CP269, with CP286, with CP291 and with CP297 was “inactive” throughout. The Potency entry in the experiment on CP305, in the experiment with CP315, in the experiment on CP325, in the experiment with CP329, with CP335 and with DFO2036 was “inactive” each time. In addition, the Potency result in the experiment with DIV14 and in the experiment with DIV17 was “inactive” in each case.

Consider `CCC(N)Cc1c[nH]c2ccccc12` (stereo not given), for which the Potency entry with CP250, with CP252, in the experiment with CP256, in the experiment on CP260, in the experiment on CP262 and with CP265 was “inactive” in each case. Moreover, the Potency entry in the experiment on CP266, with CP268, with CP269, in the experiment on CP286, with CP291 and in the experiment on CP297 was “inactive” throughout. The Potency result in the experiment on CP305, in the experiment with CP315, in the experiment with CP325, in the experiment on CP329, with CP335 and in the experiment on DFO2036 was “inactive” each time. Further, the Potency result in the experiment on DIV14 and in the experiment with DIV17 was “inactive” in each case.

With `CC(N)Cc1ccc(O)cc1` (stereo not given), the Potency entry in the experiment on CP250, with CP252, in the experiment on CP256, in the experiment on CP260, in the experiment on CP262 and in the experiment on CP265 was “inactive” throughout. Besides, the Potency result in the experiment with CP266, in the experiment with CP268, in the experiment with CP269, in the experiment on CP286, in the experiment on CP291 and in the experiment with CP297 was “inactive” each time. In addition, the Potency entry in the experiment on CP305, with CP315, in the experiment on CP325, in the experiment with CP329, in the experiment with CP335 and in the experiment on DFO2036 was “inactive” in each case. The Potency entry in the experiment with DIV14 and in the experiment on DIV17 was “inactive” each time.

With `Clc1ccccc1Cl`, the Potency entry in the experiment on CP250, in the experiment with CP252, in the experiment with CP256, with CP260, in the experiment with CP262 and with CP265 was “inactive” each time. For the same compound, the Potency result in the experiment with CP266, in the experiment on CP268, with CP269, in the experiment on CP286, in the experiment on CP291 and with CP297 was “inactive” each time. Besides, the Potency entry in the experiment on CP305, in the experiment on CP315, in the experiment with CP325, in the experiment with CP329, in the experiment on CP335 and in the experiment on DFO2036 was “inactive” in each case. Besides, the Potency result in the experiment with DIV14 and in the experiment on DIV17 was “inactive” each time.

For the compound `C=CCN=C=S`, the Potency entry with CP250, with CP252, in the experiment with CP256, in the experiment with CP260, in the experiment on CP262 and in the experiment with CP265 was “inactive” throughout. The Potency entry with CP266, with CP286, with CP325, in the experiment with CP335, in the experiment on DFO2036 and with DIV14 was “inactive” each time.

For the compound `O=C1CCCCC1CN1CCCCC1` (stereo not given), the Potency result in the experiment on CP250, in the experiment on CP252, in the experiment on CP256, in the experiment on CP260, in the experiment on CP262 and in the experiment on CP265 was “inactive” each time. Also, the Potency entry in the experiment with CP266, in the experiment on CP268, in the experiment with CP269, in the experiment with CP286, in the experiment with CP291 and with CP297 was “inactive” in each case. In addition, the Potency entry with CP305, with CP315, with CP325, in the experiment on CP329, in the experiment on CP335 and in the experiment with DFO2036 was “inactive” each time. The Potency result with DIV14 and in the experiment on DIV17 was “inactive” each time.

Regarding `Clc1ccc(C2(Cn3cncn3)OCCO2)c(Cl)c1`, the Potency result with CP250, with CP252, in the experiment with CP256, in the experiment with CP260, with CP262 and in the experiment with CP265 was “inactive” throughout. For the same compound, the Potency entry with CP266, in the experiment with CP268, in the experiment with CP269, with CP286, in the experiment on CP291 and in the experiment with CP297 was “inactive” throughout. Further, the Potency entry with CP305, in the experiment with CP315, in the experiment with CP325, with CP329, in the experiment with CP335 and with DFO2036 was “inactive” in each case. For the same compound, the Potency result with DIV14 and with DIV17 was “inactive” each time.

In the case of `c1csc(C2(N3CCCCC3)CCCCC2)c1`, the Potency result in the experiment with CP250, with CP252, with CP256, in the experiment with CP260, in the experiment with CP262 and with CP265 was “inactive” each time. The Potency entry in the experiment with CP266, in the experiment with CP268, with CP269, in the experiment on CP286, in the experiment with CP291 and with CP297 was “inactive” each time. The Potency entry with CP305, in the experiment on CP315, in the experiment with CP325, in the experiment on CP329, in the experiment on CP335 and in the experiment with DFO2036 was “inactive” throughout. For the same compound, the Potency result with DIV17 was “inactive”.
